Growth inhibition call data for 29 compounds are collected here from the antibiotic and cytotoxicity screens of Wong et al. (2023).

SMILES strings stand for the structures. Hit rate of the full screen: of about 39,000 compounds, about 500 (1.3%) were called active. The full list was thinned out, with actives kept by preference.

The experiment deals with S. aureus RN4220. Kind of experiment: growth inhibition call (relative growth <= 0.2). To be noted: 50 µM.
For `COc1c(N2CC3CCCNC3C2)c(F)cc2c(=O)c(C(=O)O)cn(C3CC3)c12.Cl` (centres undefined), the growth inhibition call is “active”. To `O=C(N[C@H](c1ccc(Cl)cc1)c1ccsc1)C1CCN(Cc2ccc(Oc3ccccc3)cc2)CC1` belongs “inactive”. The value for `CN[C@H]1CN(c2ccc3c(=O)c(C(=O)O)cn(-c4nccs4)c3n2)C[C@@H]1OC` was “inactive”. To `CO[C@H]1C[C@@H](O[C@@H]2/C(C)=C/C[C@@H]3C[C@@H](C[C@]4(CC[C@H](C)[C@@H](C5CCCCC5)O4)O3)OC(=O)[C@@H]3C=C(C)/C(=N/O)[C@H]4OC/C(=C\C=C\[C@@H]2C)[C@]43O)O[C@@H](C)[C@@H]1O` belongs “inactive”; to `NCC1OC(OC2C(N)CC(N)C(O)C2OC2OC(CO)C(O)C2O)C(N)C(O)C1O.O=S(=O)(O)O` (centres undefined), “inactive”; to `CCOC(=O)CCC(=O)OC1C(OC2C(C)C(OC3CC(C)(OC)C(O)C(C)O3)C(C)C(=O)OC(CC)C(C)(O)C(O)C(C)C(=O)C(C)CC2(C)O)OC(C)CC1N(C)C` (centres undefined), “active”. Consider `Cc1c[nH]c2ccccc12`, for which the growth inhibition call is “inactive”.

Consider `O=C(C[C@H]1CC[C@@H]2[C@H](COC[C@@H](O)CN2C(=O)Nc2ccc(Cl)cc2)O1)NCCc1ccncc1`, for which the growth inhibition call was “inactive”. For the compound `NCC1OC(OC2C(N)CC(N)C(OC3OC(CO)C(O)C(N)C3O)C2O)C(N)C(O)C1O.O=S(=O)(O)O` (centres undefined), the growth inhibition call is “active”.

With `CCC(=O)NC[C@H](Cc1ccc(OCCc2nc(-c3ccccc3)oc2C)cc1)N/C(C)=C\C(=O)c1ccc(C(F)(F)F)cc1`, the growth inhibition call was “inactive”. The value for `CC1(C(=O)O)CCC2(C)CCC3(C)C(=CC(=O)C4C5(C)CCC(O)C(C)(C)C5CCC43C)C2C1` (centres undefined) was “inactive”. On to `C[C@H](CO)N1C[C@H](C)[C@H](CN(C)Cc2ccc(Cl)c(Cl)c2)Oc2ccc(NC(=O)Nc3ccc(F)cc3)cc2CC1=O`, for which the growth inhibition call was “inactive”. To `CNC[C@@H]1OCCCC[C@H](C)Oc2ccc(NC(=O)Nc3ccc(C(F)(F)F)cc3)cc2C(=O)N([C@H](C)CO)C[C@H]1C` belongs “active”; to `CCCCCC=CCCC(=O)NC1C(Oc2c3cc4cc2Oc2ccc(cc2Cl)C(OC2OC(CO)C(O)C(O)C2NC(C)=O)C2NC(=O)C(NC(=O)C4NC(=O)C4NC(=O)C(Cc5ccc(c(Cl)c5)O3)NC(=O)C(N)c3ccc(O)c(c3)Oc3cc(O)cc4c3)c3ccc(O)c(c3)-c3c(OC4OC(CO)C(O)C(O)C4O)cc(O)cc3C(C(=O)O)NC2=O)OC(CO)C(O)C1O` (centres undefined) [TEICOPLANIN [A(2-1) shown]], “active”. To `C[C@H]1CN([C@@H](C)CO)C(=O)c2cccc(NC(=O)Nc3ccc(C(F)(F)F)cc3)c2O[C@H]1CN(C)C(=O)Nc1ccccc1` belongs “active”; to `Cc1cc(O)c(C(=O)NC(C(=O)NC2C(=O)N3C(C(=O)O)=C(CSc4nnnn4C)CSC23)c2ccc(O)cc2)cn1` (centres undefined), “active”; to `COc1ccc(S(=O)(=O)N(C)C[C@@H]2Oc3c(NS(=O)(=O)c4ccc(C)cc4)cccc3C(=O)N([C@H](C)CO)C[C@@H]2C)cc1`, “inactive”.

Take `C[C@H]1CN([C@@H](C)CO)C(=O)Cc2cc(NC(=O)Nc3ccc(F)cc3)ccc2O[C@H]1CN(C)S(=O)(=O)c1cn(C)cn1`: the growth inhibition call is “inactive”.

Turning to `NCC1OC(OC2C(CO)OC(OC3C(O)C(N)CC(N)C3OC3OC(CN)C(O)C(O)C3N)C2O)C(N)C(O)C1O.O=S(=O)(O)O.O=S(=O)(O)O.O=S(=O)(O)O` (centres undefined), the growth inhibition call is “inactive”. The value for `CC(C)NC(=O)N[C@@H]1CC[C@H](CCN)O[C@@H]1CO` was “inactive”; that for `O=C(O)[C@H]1/C(=C/CO)O[C@@H]2CC(=O)N21` was “inactive”. In the case of `CC(C)NC(=O)Nc1ccc2c(c1)C(=O)N([C@@H](C)CO)C[C@H](C)[C@@H](CN(C)Cc1ccccc1)OCCCC[C@H](C)O2`, the growth inhibition call was “inactive”. `C[C@@H]1CCCCO[C@H](CN(C)S(=O)(=O)c2ccccc2)[C@H](C)CN([C@H](C)CO)C(=O)c2cc(NC(=O)Nc3ccc(C(F)(F)F)cc3)ccc2O1`: the growth inhibition call was “inactive”.

In the case of `COc1ccc(NC(=O)N(C)C[C@H]2Oc3c(NC(=O)Nc4cccc5ccccc45)cccc3C(=O)N([C@@H](C)CO)C[C@@H]2C)cc1`, the growth inhibition call is “inactive”. Regarding `CCOC(=O)c1ccc(N2NC(=O)/C(=C/c3ccc([N+](=O)[O-])o3)C2=O)cc1`, the growth inhibition call was “inactive”. The value for `COC1=C2C[C@H](C)C[C@H](OC)[C@@H](O)[C@H](C)/C=C(\C)[C@H](OC(N)=O)[C@H](OC)/C=C/C=C(\C)C(=O)NC(=CC1=O)C2=O` was “inactive”; that for `COCC(=O)N1C[C@H](C)[C@H](OC)CN(C)C(=O)c2ccc(NC(=O)c3cc(C)on3)cc2OC[C@H]1C` was “inactive”; that for `C[C@@H]1CN([C@H](C)CO)C(=O)c2c(c3ccccc3n2C)-c2ccccc2CO[C@@H]1CN(C)Cc1ccccc1` was “inactive”. The value for `C[C@@H]1CN([C@@H](C)CO)C(=O)Cc2cc(NC(=O)c3ccncc3)ccc2O[C@@H]1CN(C)S(=O)(=O)c1ccc(F)cc1` was “inactive”.
